# Compound activity: PubChem BioAssay, several laboratories
# NR3A LBD binder – modulates the human NR3A ligand-binding domain | NR3A LBD differential scanning fluorimetry, Tm shift; 0% = protein alone, 100% = glycine-bound protein | Tm shift relative to glycine control, % at 25 µM | 2.5% of 340,000 active;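 active = melting temperature shift of at least 10% of the positive control shift, at one fixed dose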
# ZTA counter – blocks Epstein-Barr virus ZTA, an EBNA-1 counter-screen; inhibition, % at 11 µM; P03206; AID 2234; 0.15% of 320,000 active; ZTA-DNA binding, fluorescence polarization; in the data active = inhibition above about 33%
# Target sequence (P03206 whole entry, looked up): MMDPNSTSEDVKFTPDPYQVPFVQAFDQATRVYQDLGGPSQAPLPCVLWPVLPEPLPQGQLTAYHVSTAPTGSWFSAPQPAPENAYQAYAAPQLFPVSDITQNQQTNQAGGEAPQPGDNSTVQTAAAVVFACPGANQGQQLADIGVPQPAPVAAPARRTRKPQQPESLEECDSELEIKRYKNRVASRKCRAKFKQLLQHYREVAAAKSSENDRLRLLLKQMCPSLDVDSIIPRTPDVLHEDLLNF
# dFosB activator – enhances mouse delta FosB homodimer DNA binding | purified delta FosB, TAMRA-CDK5 oligo fluorescence polarization; percent of positive-control signal above neutral wells | 0.99% of 340,000 active | activation, % at 25 µM | P13346 | AID 493131;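 active = mean activation above about 17%, with every replicate also reaching it, limit read from the data, passing the limit was not always enough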
# Target sequence (P13346 whole entry, looked up): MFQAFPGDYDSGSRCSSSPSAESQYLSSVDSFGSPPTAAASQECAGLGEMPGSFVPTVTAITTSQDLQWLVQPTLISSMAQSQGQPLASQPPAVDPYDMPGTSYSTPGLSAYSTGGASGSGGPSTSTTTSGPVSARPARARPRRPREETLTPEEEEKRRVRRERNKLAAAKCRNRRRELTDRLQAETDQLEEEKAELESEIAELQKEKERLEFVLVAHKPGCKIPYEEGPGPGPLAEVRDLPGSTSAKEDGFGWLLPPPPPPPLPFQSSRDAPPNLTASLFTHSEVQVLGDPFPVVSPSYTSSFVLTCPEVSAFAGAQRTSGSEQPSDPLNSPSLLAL
# TPT1 inh – blocks Candida albicans tRNA 2'-phosphotransferase; recombinant caTPT1, FP RNA substrate dephosphorylation; inhibition, % at 5 µM; 0.81% of 300,000 active;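 active = inhibition above the mean of all tested compounds plus 3 SD, set per screening campaign, cut at about 24% in these data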
# EBNA-1 inhibitor – blocks EBNA-1 binding to DNA; EBNA-1 DNA binding, fluorescence polarization; 0.34% of 300,000 active; inhibition, % at 14.8 µM; in the data active = inhibition above about 28%
# Rpn11 block – blocks the human proteasome subunit Rpn11 | AID 588493 | 0.59% of 360,000 active | inhibition, % at 20 µM | human 26S proteasome, Ub4-pepOG fluorescence polarization; 20S core pre-blocked with epoxomicin | O00487;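 active = inhibition at 20 µM, scaled to each plate's controls, above about 33%, limit read from the data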
# Rpn11 confirm – confirmation of human proteasome Rpn11 inhibitors. shares compounds with Rpn11 block. purified human 26S proteasome, Ub4-pepOG fluorescence polarization; proteasome pretreated with epoxomicin. inhibition, % at 20 µM. 29% of 1,900 active
# MMP-2 inh – counter-screen for RPN11 inhibitors: inhibition of human MMP-2; 4% of 1,900 active; inhibition, % at 20 µM; recombinant MMP-2, FRET peptide cleavage fluorescence; shares compounds with Rpn11 block;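 note: human MMP-2 activated beforehand with APMA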
# Thrombin FP – counter-screen for RPN11 inhibitors: inhibition of bovine thrombin. bovine thrombin cleavage of Ub4-pepOG, fluorescence polarization. 13% of 1,900 active. inhibition, % at 20 µM. shares compounds with Rpn11 block;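 active = mean inhibition at least 40% at 20 µM, or signal 3 deviations below plate average, so some actives read negative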
# Hits are given with their value; i = inactive; ? = inconclusive; nt = no result given; + = active, no number. An excerpt weighted towards active compounds, which were near 4.5% of everything screened. Cut-off read from the data, not from the text of the source, unless noted: active = inhibition above about 40%; inactive = the rest.
SMILES,NR3A LBD binder,ZTA counter,dFosB activator,TPT1 inh,EBNA-1 inhibitor,Rpn11 block,Rpn11 confirm,MMP-2 inh,Thrombin FP
Cc1ccc2nc(SCC(=O)c3c(N)n(C)c(=O)n(C)c3=O)[nH]c2c1,i,i,i,i,i,44,i,i,i
Cc1cc(C)cc(-n2cccc2/C=C2/C(=N)N3C(=NC2=O)SN=C3S(C)(=O)=O)c1,i,i,i,i,i,51,53,i,i
O=C(Cn1cnc2ccccc21)N/N=C/c1ccc([N+](=O)[O-])cc1,i,i,i,i,i,i,nt,nt,nt
Cn1c(C(=O)NCCN2CCCCCC2)cc2c(=O)n(C)c3ccccc3c21,i,i,i,i,i,84,i,i,i
O=C(NCC(c1ccco1)N1CCN(c2ccc(F)cc2)CC1)C1CCCCC1 (stereo unspecified),i,i,i,i,i,i,nt,nt,nt
CC(C)NC(=O)c1sc2nc3c(c(-c4cccs4)c2c1N)CN(C)CC3,i,i,i,i,i,i,nt,nt,nt
Cc1cccc(NC(=O)C(C)SCc2nc3sc4c(c3c(=O)[nH]2)CCCC4)n1 (stereo unspecified),i,i,i,i,i,48.0,i,i,i
Cc1nnc(SCC(=O)N2N=C(c3ccc(Cl)cc3)CC2c2ccco2)[nH]c1=O (stereo unspecified),i,i,i,i,i,74,i,i,i
O=C(CN(C(=O)c1csnn1)c1ccc2c(c1)OCCO2)NCc1ccc(F)cc1,i,i,i,i,i,48,i,i,i
CCN(CC(=O)Nc1c(F)cccc1F)C(=O)C1CC1C (stereo unspecified),i,i,i,i,i,i,nt,nt,nt
O=C1CSC2=NCN(c3ccc4c(c3)OCO4)CN12,i,i,i,i,i,i,nt,nt,nt
COc1cc(/C=C2\SC(=O)N(c3ccc(O)cc3)C2=O)cc(OC)c1OC,i,i,i,i,i,i,nt,nt,nt
Cc1n[nH]c(C)c1S(=O)(=O)N1CCc2ccccc21,i,i,i,i,i,i,nt,nt,nt
N#C/C(=C\c1ccc(-c2cccc([N+](=O)[O-])c2)o1)C(=O)Nc1nc(-c2cccs2)cs1,11,i,i,i,i,59,i,i,i
COc1ccc(Cn2c(C)nc3c(c2=O)c2nc4ccccc4nc2n3Cc2ccco2)cc1,i,nt,i,nt,nt,+,i,i,i
COc1ccc(O)c(/C=N/NC(=O)c2ccc(OCc3cccc(Br)c3)cc2)c1,27.4,i,i,i,i,53.9,55.5,i,i
O=C(O)CN1C(=O)/C(=C\c2cc(Br)ccc2OCc2ccc(Cl)cc2Cl)SC1=S,29.4,i,i,i,i,79.5,i,i,78.6
CCOC1=C/C(=C/c2c(N)n3nc(CC(=O)N4CCCCC4)sc3nc2=O)C=CC1=O,i,i,i,i,i,79,44,i,i
COc1ccc(NC(=O)CCC(=O)OCC(=O)c2ccc(Oc3ccc([N+](=O)[O-])cc3)cc2)cc1,i,i,i,i,i,i,nt,nt,nt
COCCCn1cnnc1SCc1nc2sc(C(C)=O)c(C)c2c(=O)[nH]1,i,i,i,i,i,51,i,i,i
O=C1c2cccc3cccc(c23)C(=O)N1c1nccs1,i,i,i,i,i,i,nt,nt,nt
O=C(NN=C1c2ccccc2-c2ccccc21)c1ccccn1,i,i,i,i,i,94,60,i,i
COc1ccc(/C=C2/SC(=O)NC2=O)cc1,i,i,i,i,i,i,nt,nt,nt
Fc1ccccc1NC(=S)NN(Cc1ccccc1)c1ccccc1,i,i,i,i,i,111,i,46,i
CN(C(=O)COC(=O)c1ccccc1NCCO)C1CCS(=O)(=O)C1 (stereo unspecified),i,i,i,i,i,i,nt,nt,nt
SMILES,NR3A LBD binder,ZTA counter,dFosB activator,TPT1 inh,EBNA-1 inhibitor,Rpn11 block,Rpn11 confirm,MMP-2 inh,Thrombin FP
C/C(C/C(C)=C1/SC(=S)NC1=O)=C1\SC(=S)NC1=O,i,nt,i,nt,nt,76.1,41.2,i,i
Cc1ccc(NC(=O)CN(C)C(=O)c2cccc(-n3cccc3)c2)cc1,i,nt,i,nt,nt,57,85,i,i
Cc1ccccc1-c1nnc(Cc2ccccc2)o1,i,i,i,i,i,i,nt,nt,nt
O=C(NCCOC(=O)c1c(F)cccc1Cl)c1c(F)cccc1Cl,i,nt,i,nt,nt,i,nt,nt,nt
COc1ccc(OC)c(-c2csc(NC(=O)CSCc3c(C)noc3C)n2)c1,i,i,i,i,i,i,nt,nt,nt
CCN(CC)c1ccc(N)cc1,i,i,i,nt,nt,98,42,i,i
Cc1ccc(-n2cccc2/C=C2/C(=N)N3C(=NC2=O)SN=C3S(C)(=O)=O)cc1,i,i,i,i,i,61,63,i,i
Cc1cc(NC(=O)c2cc(-c3ccncc3)nc3ccccc23)ccc1Br,i,nt,i,nt,nt,i,nt,nt,nt
COc1cc(/C=C2\SC(=S)N(Nc3ccccc3)C2=O)ccc1O,11,i,?,i,i,112,72,i,101
CCCCc1ccc(NC(=O)N[C@H](C(=O)O)C(C)CC)cc1 (stereo partly specified),i,i,i,i,i,i,nt,nt,nt
CCCN1C(=O)/C(=C/c2nc3ccccc3c(=O)[nH]2)c2cc(C)ccc21,i,i,i,i,i,i,nt,nt,nt
C[C@H](CO)N1C[C@H](C)[C@H](CN(C)C(=O)c2cc(-c3ccccc3)on2)OCc2cnnn2CCCC1=O,nt,nt,nt,nt,nt,i,nt,nt,nt
Cc1ccc(C)c(S(=O)(=O)N2CCN(C(=O)[C@@H]3CCCN3C(=O)c3cccs3)CC2)c1,i,i,i,nt,nt,i,nt,nt,nt
CCN(CC)c1ccc(C(=O)NN)cc1,i,i,i,i,i,i,nt,nt,nt
C=CCc1ccccc1Oc1cc(OC)nc(N)n1,i,nt,i,nt,nt,i,nt,nt,nt
CC1=NN(c2ccccc2)C(=O)C1/C=C1\NC(=S)NC1=O (stereo unspecified),i,i,i,i,i,45,84,i,i
O=c1c(Cl)c(N/N=C/c2ccc(Cl)cc2)cnn1-c1ccccc1,16,i,i,i,i,115,i,i,i
Cc1ccc(-c2nnn3c2nc(NCCc2ccc(S(N)(=O)=O)cc2)c2ccccc23)cc1,86,i,i,i,i,57,46,i,i
CN(C)c1ccc(CC(=O)c2nc3ccccc3s2)cc1,i,i,i,i,i,i,nt,nt,nt
C=CCn1sc(=N)c(C#N)c1N,i,i,i,i,i,60,i,i,i
Oc1c(Br)cc(Br)c2cccnc12,i,nt,i,nt,nt,i,nt,nt,nt
C/C(=N\NC(=O)C(=O)Nc1ccc(C)c(Cl)c1)c1ccncc1,i,i,i,i,i,90.2,i,i,i
Cc1cc(C)cc(NC(=S)N2CCC(NC(=O)C3CC3)CC2)c1,i,i,i,i,i,i,nt,nt,nt
